# Compounds with a hit are over-represented: about 3.6% of the library has one in this group of screens.
# TRHR ag: agonists of human TRH receptor; P34981; TRHR cells, calcium flux fluo-8, FDSS agonist mode; activation, % at 2 µM; hit rate 0.18% among 360,000; AID 493084; also: 0% is about no effect
#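 In this calcium-flux screen, cells bearing human TRHR are dye-loaded with fluo-8, baselined for 10 cycles, then exposed to library compounds; positive kinetic calcium responses during the agonist phase mark hits, with TRH as control.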
# D1 agonist: activates the human D1 dopamine receptor | P21728 | HEK293 T-REx D1 cells, calcium flux, agonist mode | activation, % at 2 µM | hit rate 1% among 360,000 | AID 504660; also: 0% is about no effect
# Target sequence (P21728 whole entry, looked up): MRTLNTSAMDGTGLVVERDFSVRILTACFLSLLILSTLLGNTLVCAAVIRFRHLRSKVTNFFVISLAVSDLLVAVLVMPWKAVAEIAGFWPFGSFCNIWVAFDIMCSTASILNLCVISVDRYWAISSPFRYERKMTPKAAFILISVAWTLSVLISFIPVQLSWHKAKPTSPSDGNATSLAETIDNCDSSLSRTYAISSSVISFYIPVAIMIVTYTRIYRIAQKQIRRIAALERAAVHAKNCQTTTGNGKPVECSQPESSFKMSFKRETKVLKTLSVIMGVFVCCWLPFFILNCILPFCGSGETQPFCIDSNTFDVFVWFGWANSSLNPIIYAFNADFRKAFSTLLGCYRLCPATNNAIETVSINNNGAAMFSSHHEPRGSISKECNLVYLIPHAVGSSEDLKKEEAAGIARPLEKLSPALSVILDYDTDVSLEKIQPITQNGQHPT
#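 Agonism was scored from calcium flux recorded over 180 s (1 read/s) after pintool compound addition, following a 10-cycle baseline. Cells were inducible force-coupled HEK293 TREx D1, plated overnight at 30 C and loaded with no-wash calcium dye.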
# TRHR PAM: TRH receptor (human) allosteric enhancement. hit rate 0.66% among 360,000. TRHR cells, fluo-8 calcium fluorescence, EC20 TRH enhancement. enhancement, % at 2 µM. AID 493056; in the data active = enhancement above about 30%; also: 0% is about no effect
#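 Enhancer read-out: after compound pinning and an initial kinetic agonist-mode read, an EC20 of TRH (10 nM final) was injected and fluo-8 calcium signal (Ex 480/Em 530) followed at 1 s/cycle for 100 cycles in TRHR-expressing cells.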
# D1 antagonist: human D1 dopamine receptor antagonism; hit rate 3.2% among 360,000; P21728; AID 504652; activity change, negative = inhibition, % at 10 µM; HEK293 TREx D1 cells, calcium flux, dopamine EC80; active compounds read low; in the data active = activity change below about -30%; also: % is scaled to controls: 0 for no effect and ±100 for the full control effect
#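 Cells carrying a force-coupled, tetracycline-inducible human D1 receptor report calcium flux. Each well gets a 10 s baseline, compound with 180 s monitoring, then an EC80 dopamine stimulus with a second 180 s kinetic read.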
# LDHA block: LDHA (human) enzyme inhibition. P00338. purified LDHA, NADH/diaphorase-resazurin fluorescence; active compounds read low. activity change, % (values are at about 110 or 230 µM). hit rate 0.15% among 480,000. AID 1347041; in the data active = activity change below about -30%;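 also: plate controls were DMSO wells for no effect and wells without enzyme for full effect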
#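 Resorufin fluorescence (ex540/em590), read at 0 and 20 min after diaphorase/resazurin addition, reports the NADH left after a 5 min room-temperature reaction of 2 nM human LDH5 with 0.06 mM NADH and 0.2 mM pyruvate.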
# D1 potentiator: potentiators of human D1 dopamine receptor; P21728; HEK293 TREx D1 cells, calcium flux, dopamine EC20 potentiation; potentiation, % at 10 µM; hit rate 0.036% among 360,000; AID 504651; in the data active = potentiation above about 30%; also: 0% is about no effect
# Starred values were filed as active, the others as inactive; x = no result given. Rule as the data show it, unless noted: active = activation above about 30%; inactive = the rest.
SMILES,TRHR ag,D1 agonist,TRHR PAM,D1 antagonist,LDHA block,D1 potentiator
O=C(CN1c2ccccc2Sc2ccccc21)NNC(=O)Nc1ccc(Cl)c(Cl)c1,-0.5,1.7,-1.9,-3.3,-11.6,-11.4
CC12CC3CC(C)(C1)CC(NCc1ccc(C(=O)O)cc1)(C3)C2,x,x,x,x,0.5,x
O=C1C2C(c3cccc(/C=C/c4ccccc4)c3)CC=CC2C(c2ccc3ccccc3c2)N1Cc1ccccc1 (stereo not drawn),0.1,5.1,-1.9,-42.1*,-2.3,-2.4
CCNC(=S)NNC(=O)c1cc(-c2ccc(OCC)cc2)nc2ccccc12,-0.5,8.0,-4.0,-32.8*,-4.1,-6.2
O=C(c1ccc2ccccc2c1)C1CCCN(S(=O)(=O)c2cccnc2)C1 (stereo not drawn),-0.9,9.9,-5.0,-52.9*,-1.3,-8.1
Cc1nn(CC(=O)N2CCCCC2C)c(C)c1S(=O)(=O)NC(C)(C)C (stereo not drawn),x,x,x,x,-5.2,x
CCc1ccccc1NS(=O)(=O)c1ccc2[nH]cc(C(=O)N3CCCCC3)c(=O)c2c1,-0.9,-1.6,14.8,2.5,0.7,-0.8
CCCCn1c(=O)[nH]c2nc3cc(NC(C)=O)ccc3nc2c1=O,11.2,10.5,-4.6,-4.3,-1.3,-1.4
CCSc1ncc(Cl)c(C(=O)Nc2ccc(S(=O)(=O)N(C)c3ccccc3)cc2)n1,0.9,7.7,-3.2,1.9,-1.8,0.2
O=C(COC(=O)c1cc[n+]([O-])cc1)Nc1ccc(Br)cc1,0.4,0.7,5.2,9.1,-5.8,7.2
CCOC(=O)c1ccc(NC(=O)Cn2ncc(Cl)c(Cl)c2=O)cc1,0.1,0.4,1.4,-29.6,-0.1,-3.4
CCCNC(=S)Nc1ccc2nc(-c3ccccn3)c(-c3ccccn3)nc2c1,0.4,1.6,2.8,-37.2*,9.6,-10.7
CCCCCCNC(=S)NNC(=O)c1cc(-c2ccccc2)nc2ccccc12,x,x,x,x,1.9,x
Cc1ccc(N2CCN(C(=O)CCc3nc4ccccc4[nH]3)CC2)c(C)c1,0.4,5.8,-13.4,-34.7*,-18.3,1.9
COc1ccc(C[C@H]2CN3C(=NC[C@@H]3Cc3ccc(O)cc3)N2C[C@H](C)NC(=O)c2ccc(C)c(Br)c2)cc1,-1.1,1.8,-6.0,-41.6*,4.4,-9.4
Cc1cc(=O)oc2cc(OCC(=O)Nc3cccc(C(=O)O)c3)ccc12,x,x,x,x,1.8,x
CN(CCOc1ccccc1)S(=O)(=O)c1ccc2oc3ccccc3c2c1,-0.6,40.4*,3.3,-42.6*,-0.8,7.1
O=C(NC(=S)NCc1ccco1)c1ccccc1,-0.3,2.0,-2.9,-31.4*,-4.0,-4.2
O=C(O)CCc1nn2c3ccccc3nc2n(CCN2CCCCC2)c1=O,0.1,6.6,-3.1,-30.6*,-2.1,-4.8
CCC1(c2ccc(F)cc2)NC(=O)N(CC(=O)N2c3ccccc3CC2C)C1=O (stereo not drawn),6.2,84.7*,0.4,3.6,-1.4,4.7
CNc1oc(-c2ccco2)nc1C#N,0.0,-0.1,6.1,9.2,-10.2,-3.2
O=C(Nc1nc(-c2ccccc2)ns1)c1cccs1,1.4,7.2,8.4,-32.3*,-3.3,5.8
CC(=O)NC1=NN(C(C)=O)C(C)(c2ccc(C)o2)S1 (stereo not drawn),0.3,2.3,-0.8,-14.1,-6.6,4.8
O=C(O)/C=C/c1ccc(Cl)c(C(F)(F)F)c1,x,x,x,x,3.3,x
COc1cccc(C(=O)Nc2oc3ccccc3c(=O)c2-c2ccc(Cl)cc2)c1,x,x,x,x,10.9,x
SMILES,TRHR ag,D1 agonist,TRHR PAM,D1 antagonist,LDHA block,D1 potentiator
O=C(COC(=O)c1cc[n+]([O-])cc1)Nc1ccc(SC(F)F)cc1,1.0,2.5,1.9,-33.8*,-7.1,-2.6
Cc1cc(-c2ccc(C)c(S(=O)(=O)Nc3ccccc3C(F)(F)F)c2)on1,-0.9,12.5,0.0,-36.2*,-4.5,-6.3
CC(CNC(=O)c1nnc(C(=O)Nc2ccccc2)s1)c1ccccc1 (stereo not drawn),x,x,x,x,1.5,x
O=[N+]([O-])c1cc(-c2ccc(/C=N/n3cnnc3)o2)ccc1Cl,0.3,0.5,-3.8,-6.0,-2.0,-4.3
c1ccc(CNc2nc(Nc3ccccc3)nc3ccccc23)cc1,x,x,x,x,1.8,x
Cc1nn(C)c(NC(=O)c2ccc([N+](=O)[O-])cc2)c1Cl,0.2,1.7,19.2,-24.2,1.2,1.1
CN(C)C(=O)CSc1nc(C2CC2)nc2ccccc12,x,x,x,x,5.4,x
O=C(O)c1ccc(CN2C(=O)c3cccc4c([N+](=O)[O-])ccc(c34)C2=O)cc1,11.6,34.1*,-11.9,1.5,29.5,-1.9
CCc1ccc(NC(=O)CCc2ccc(C)o2)cc1,-3.5,1.8,2.6,-9.4,-0.3,7.0
CN(C)/N=C/c1ccc([N+](=O)[O-])cc1[N+](=O)[O-],-1.0,3.8,-1.5,-2.7,-1.1,-7.7
Cc1ccc(N/C=C/c2onc(C)c2[N+](=O)[O-])cc1,8.6,32.6*,-2.8,3.8,-4.5,3.1
CCCOc1cccc(C2C(C(=O)c3ccco3)=C(O)C(=O)N2c2nnc(C)s2)c1 (stereo not drawn),8.7,76.0*,12.4,5.5,0.9,x
Cc1cc(C)cc(Nc2nc3c(S(=O)(=O)c4cccc(Cl)c4)nnn3c3ccsc23)c1,0.0,1.3,6.6,3.8,6.1,-5.5
Cc1cnc(NS(=O)(=O)c2ccc(Cl)cc2)c(Br)c1,-0.8,0.9,2.8,-38.5*,-1.3,-1.1
Cc1ccc(NC(=O)COc2cccc(C)c2C)cc1S(=O)(=O)N1CCCCCC1,0.6,4.9,-8.3,-0.1,-4.6,1.2
Cc1ccccc1Nc1c(-c2c[nH]c3ccccc23)nc2cccc(C)n12,10.8,32.7*,-0.9,-5.3,0.1,3.4
CCOc1ccc(-c2cc(C(F)(F)F)c(C#N)c(SCC(=O)Nc3ccccc3)n2)cc1,8.8,31.6*,6.8,-51.9*,-12.0,-2.8
CC(=O)c1cn(CCOc2cccc3ccccc23)c2ccccc12,x,x,x,x,-2.6,x
COc1ccc(CNC(=O)c2sc3nc4n(c(=O)c3c2C)CCCCC4)cc1,15.0,49.8*,-0.4,-4.6,-4.9,-2.8
CC(C)CC(NC(=O)Cc1n[nH]c(=O)c2ccccc12)c1ccccc1 (stereo not drawn),x,x,x,x,-23.3,x
CC(C)CNC1CCS(=O)(=O)C1 (stereo not drawn),-0.6,1.2,-2.4,-13.5,-2.3,10.4
COc1ccccc1NC(=O)CSc1nnc(CN2CCCCC2)n1-c1ccc(Cl)cc1,x,x,x,x,-0.8,x
CCCn1c(NC(=O)c2nn(C)c(=O)c3ccccc23)nc2ccccc21,x,x,x,x,-3.4,x
CC(=O)Nc1ccc2c(c1)CN(c1cc(C)ccc1C)CO2,0.0,9.2,-3.1,-36.6*,7.6,-2.3
CNC(=O)c1ccc2c(c1)nnn2C,1.0,1.4,-16.7,-87.0*,-0.6,-8.2
O=C(c1ccc(F)cc1)N1CCN(c2ccccn2)CC1,0.3,0.1,30.2*,-10.2,-0.8,-7.9
CN(C)CC/C=C1\c2ccccc2Sc2cc(F)c(Cl)cc21,x,x,x,x,-2.0,x
CC1(C)CC(=O)C(/C=N/C(N)=O)=C(O)C1,x,x,x,x,-9.9,x
COc1cc(-c2cc(-c3ccc(F)cc3)nc(N)c2C#N)ccc1O,0.1,-0.4,0.2,-43.7*,1.1,-7.0

# Bioassay records deposited in PubChem BioAssay by National Center for Advancing Translational Sciences (NCATS).
